Measurements: PMC10812921, “Transcriptional Coactivator BOB1 (OBF1, OCA-B) Modulates the Specificity of DNA Recognition by the POU-Domain Factors OCT1 and OCT2 in a Monomeric Configuration”

The sequences below were run against T1, POU2 (OCT2 POU domain);BOB1 (OBF1, OCA-B) (human;human, UniProt P09086;Q16633 175-386;1-256, |) (assay: EMSA-SELEX-seq; with BOB1 (ternary complex band); 20 mM Tris-HCl pH 7.6, 140 mM NaCl, 10% glycerol, 0.5 mM EDTA, 0.05% Triton X-100, 0.1 mg/mL BSA, 0.1 mg/mL poly(dI-dC), 5 mM DTT, room temperature, 20 min; high values mean tight binding). Details: protein: recombinant;recombinant; copies: 1;1; dsDNA, one strand shown.
T1 sequence 1: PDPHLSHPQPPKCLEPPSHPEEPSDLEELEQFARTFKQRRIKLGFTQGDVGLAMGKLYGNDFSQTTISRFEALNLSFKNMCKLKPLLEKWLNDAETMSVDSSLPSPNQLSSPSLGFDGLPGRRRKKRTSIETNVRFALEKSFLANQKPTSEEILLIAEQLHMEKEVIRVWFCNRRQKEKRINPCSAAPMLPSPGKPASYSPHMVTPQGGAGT
T1 sequence 2: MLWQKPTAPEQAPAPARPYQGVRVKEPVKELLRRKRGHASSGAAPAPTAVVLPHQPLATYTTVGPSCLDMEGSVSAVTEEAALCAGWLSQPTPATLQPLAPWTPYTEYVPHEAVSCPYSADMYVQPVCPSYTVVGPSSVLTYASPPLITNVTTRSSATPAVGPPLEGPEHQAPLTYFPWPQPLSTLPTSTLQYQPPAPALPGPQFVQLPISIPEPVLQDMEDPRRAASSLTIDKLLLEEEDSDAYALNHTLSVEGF
Procedure, shortened: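 After expression in E. coli BL21, tagged POU-domain proteins were purified under denaturing conditions and then renatured. Each binding reaction held 30 ng protein and 300 ng of a PCR-amplified double-stranded random 35-nt library in 20 μL Tris–HCl pH 7.6 binding buffer, with or without 28 ng coactivator protein, for 20 min at RT. Bands holding complexes were cut from native 6% PAGE, eluted and PCR-amplified across four rounds, and the output was Illumina-sequenced. The value given for binding preference is the share, in percent, of sequenced 8-mers fitting a motif pattern.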

| Sequence | binding signal |
| --- | --- |
| ATTATAAT | 0.207 % of ANNNNAAN 8-mers |
| ACTTAAAT | 0.057 % of ANNNNAAN 8-mers |
| ATCTAAAG | 0.0479 % of ANNNNAAN 8-mers |
| AACAAAAA | 0.0726 % of ANNNNAAN 8-mers |
| AATGCAAA | 3.21 % of ANNNNAAN 8-mers |
| ACTGGAAA | 0.0429 % of ANNNNAAN 8-mers |
| ATATAAAG | 0.0603 % of ANNNNAAN 8-mers |
| ATCCAAAA | 0.0446 % of ANNNNAAN 8-mers |
| ATAACAAA | 0.0883 % of ANNNNAAN 8-mers |
| ACGCGAAG | 0.0239 % of ANNNNAAN 8-mers |
| AGATTAAA | 0.071 % of ANNNNAAN 8-mers |
| ATTAGAAA | 0.0892 % of ANNNNAAN 8-mers |
| AGTAGAAC | 0.0239 % of ANNNNAAN 8-mers |
| ACGTGAAT | 0.0784 % of ANNNNAAN 8-mers |
| ATCATAAA | 0.0586 % of ANNNNAAN 8-mers |
| ATATAAAA | 0.0702 % of ANNNNAAN 8-mers |
| ATCTGAAA | 0.0545 % of ANNNNAAN 8-mers |
| ACACCAAA | 0.0149 % of ANNNNAAN 8-mers |
| ACCAAAAT | 0.0537 % of ANNNNAAN 8-mers |
| AACAGAAC | 0.0231 % of ANNNNAAN 8-mers |

| Sequence | binding signal |
| --- | --- |
| ATAATAAT | 0.143 % of ANNNNAAN 8-mers |
| AAAGCAAT | 0.0371 % of ANNNNAAN 8-mers |
| AACAAAAG | 0.0454 % of ANNNNAAN 8-mers |
| ACCCTAAG | 0.0107 % of ANNNNAAN 8-mers |
| ATACGAAA | 0.0693 % of ANNNNAAN 8-mers |
| AAAGTAAA | 0.0759 % of ANNNNAAN 8-mers |
| AGTCGAAG | 0.0347 % of ANNNNAAN 8-mers |
| AGTCTAAG | 0.0297 % of ANNNNAAN 8-mers |
| AACGCAAT | 0.0314 % of ANNNNAAN 8-mers |
| AGTCAAAT | 1.04 % of ANNNNAAN 8-mers |
| ATTTTAAG | 0.101 % of ANNNNAAN 8-mers |
| ATGATAAA | 0.0619 % of ANNNNAAN 8-mers |
| ACAATAAT | 0.0528 % of ANNNNAAN 8-mers |
| AAGTTAAA | 0.071 % of ANNNNAAN 8-mers |
| AGTTTAAG | 0.0504 % of ANNNNAAN 8-mers |
| AGAACAAA | 0.033 % of ANNNNAAN 8-mers |
| ACGCTAAG | 0.0231 % of ANNNNAAN 8-mers |
| ACATTAAT | 0.102 % of ANNNNAAN 8-mers |
| AGGATAAA | 0.0718 % of ANNNNAAN 8-mers |
